Results from PubChem BioAssay (Tox21).
Inconclusive results are not listed. Active and inactive are the calls of the source. Unless noted, the call rests on the fitted dose curve; in most records, active means well fitted curve in the direction sought with a large enough effect in the repeat runs; inconclusive means weak or mixed curves; inactive means no such curve, though single readings can be large; an effect the other way counts as inactive or inconclusive.

How the values were obtained:
[1] = qHTS assay for small molecules that induce genotoxicity in human embryonic kidney cells expressing luciferase-tagged ATAD5 (AID 651632); further: nearly all actives have a fitted effect of over 15% in size
In short: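 Luminescent reporter readout, HEK293T ATAD5-luc line: 16 hr drug exposure (37C, 5% CO2) followed by Amplite, 30 min RT.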

[2] = qHTS assay for small molecule agonists of the p53 signaling pathway - cell viability (AID 651633; calls by dose curve;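 further: p53RE-bla HCT reporter cells with a stable beta-lactamase p53 reporter; series mostly up to about 83 µM; nearly all actives have a fitted effect of over 30% in size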)
In short: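 Viability counter-read: CellTiter-Glo luminescence (30 min, room temperature) in the same p53RE-bla plates. These plates had been exposed to compounds for 16 h at 37 C.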

[3] = qHTS assay for small molecules that induce genotoxicity in human embryonic kidney cells expressing luciferase-tagged ATAD5 - cell viability (AID 651634; calls by dose curve; further: nearly all actives have a fitted effect of over 25% in size)
In short: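 Viability read: CellTiter-Fluor fluorescence, 30 min at 37C. Cells: HEK293T, luciferase-tagged ATAD5. Exposure: 15.5 hr, 37C, 5% CO2, compound or DMSO vehicle.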

[4] = qHTS assay for small molecule disruptors of the mitochondrial membrane potential - cell viability (AID 720634; calls by dose curve;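 further: human HepG2 liver cancer cells; series mostly up to about 83 µM; nearly all actives have a fitted effect of over 20% in size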)
In short: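 HepG2, 1 hr compound, 37 C. ATP luminescence via CellTiter-Glo, 30 min RT, same well as m-MPI.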

[5] = qHTS assay for small molecule disruptors of the mitochondrial membrane potential (AID 720635)
In short: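 Mitochondrial membrane potential tracked with Mito-MPS dye, red aggregates (ex 540/em 590 nm) against green monomers (ex 490/em 535 nm). Compound treatment 1 hr at 37C, dye 30 min in HepG2.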

[6] = qHTS assay to test for compound auto fluorescence at 590 nm (red) in HepG2 cells (AID 720674)
In short: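 We screened compounds on adherent HepG2 cells, incubating them for an hour at 37 C in 5% CO2 before reading emission at 590 nm under 540 nm excitation; values reflect equivalence to Rose Bengal sodium fluorescence.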

[7] = qHTS assay to test for compound auto fluorescence at 535 nm (green) in HepG2 cells (AID 720675)
[8] = qHTS assay to test for compound auto fluorescence at 460 nm (blue) in HEK293 cells (AID 720678)
In short: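 Triamterene serves as the blue fluorophore standard. Compound signal at 405/460 nm is read in HEK293 wells (2,000 cells, 10% dialyzed FBS) after overnight treatment at 37C.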

[9] = qHTS assay to test for compound auto fluorescence at 590 nm (red) in HEK293 cells (AID 720679)
In short: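 We plated HEK293 cells in 10% dialyzed FBS medium, let them adhere for 4-5 hr, then added 23 nL compound. Overnight at 37C and 5% CO2 preceded fluorescence measurement at 540/590nm.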

[10] = qHTS assay to test for compound auto fluorescence at 460 nm (blue) in HEK293 cell free culture (AID 720681)
In short: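 Blue fluorescence (Ex 405/Em 460 nm, triamterene-equivalent) was read immediately after pin transfer of compound or DMSO into medium (DMEM, 10% FBS) without cells.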

[11] = qHTS assay to test for compound auto fluorescence at 535 nm (green) in HEK293 cell free culture (AID 720682)
In short: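 Each library compound, or DMSO control, is added by pintool to medium alone, comprising DMEM and 10% FBS. Emission at 535 nm following 485 nm excitation is quantified against fluorescein.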

[12] = qHTS assay to test for compound auto fluorescence at 590 nm (red) in HEK293 cell free culture (AID 720683)
In short: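 Red-channel autofluorescence of compounds in culture medium (DMEM, 10% FBS), no cells, measured at 540/590 nm. Rose Bengal sodium is the reference fluorophore for equivalence.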

[13] = qHTS assay to test for compound auto fluorescence at 590 nm (red) in HepG2 cell free culture (AID 720684)
In short: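 Steps: dispense MEM/10% FBS medium, no cells; pin compound or DMSO vehicle; read red channel, Ex/Em 540/590 nm. Output given as Rose Bengal sodium equivalents.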

[14] = qHTS assay to test for compound auto fluorescence at 460 nm (blue) in HepG2 cell free culture (AID 720685)
In short: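 Compound (23 nL) or DMSO pinned into cell-free MEM with 10% FBS; blue fluorescence read at 405/460 nm excitation/emission, expressed as auto-fluorescence equivalency to triamterene.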

[15] = qHTS assay to test for compound auto fluorescence at 535 nm (green) in HepG2 cell free culture (AID 720686)
[16] = qHTS assay to test for compound auto fluorescence at 460 nm (blue) in HepG2 cells (AID 720687)
In short: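 Blue-channel autofluorescence (Ex/Em 405/460 nm, triamterene-equivalent) was measured after 1 hr compound exposure at 37 C, 5% CO2. Cells were HepG2, plated overnight at 37 C in MEM plus 10% FBS.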

[17] = biological target: Glucocorticoid receptor (Homo sapiens) (UniProt P04150); assay: qHTS assay to identify small molecule agonists of the glucocorticoid receptor (GR) signaling pathway (AID 720691; active means well fitted activation curve with a large enough effect in the signal ratio in the repeat runs, not every such curve was filed as active; the % refers to the signal ratio)
Sequence of Glucocorticoid receptor (Homo sapiens) (P04150 whole entry, looked up): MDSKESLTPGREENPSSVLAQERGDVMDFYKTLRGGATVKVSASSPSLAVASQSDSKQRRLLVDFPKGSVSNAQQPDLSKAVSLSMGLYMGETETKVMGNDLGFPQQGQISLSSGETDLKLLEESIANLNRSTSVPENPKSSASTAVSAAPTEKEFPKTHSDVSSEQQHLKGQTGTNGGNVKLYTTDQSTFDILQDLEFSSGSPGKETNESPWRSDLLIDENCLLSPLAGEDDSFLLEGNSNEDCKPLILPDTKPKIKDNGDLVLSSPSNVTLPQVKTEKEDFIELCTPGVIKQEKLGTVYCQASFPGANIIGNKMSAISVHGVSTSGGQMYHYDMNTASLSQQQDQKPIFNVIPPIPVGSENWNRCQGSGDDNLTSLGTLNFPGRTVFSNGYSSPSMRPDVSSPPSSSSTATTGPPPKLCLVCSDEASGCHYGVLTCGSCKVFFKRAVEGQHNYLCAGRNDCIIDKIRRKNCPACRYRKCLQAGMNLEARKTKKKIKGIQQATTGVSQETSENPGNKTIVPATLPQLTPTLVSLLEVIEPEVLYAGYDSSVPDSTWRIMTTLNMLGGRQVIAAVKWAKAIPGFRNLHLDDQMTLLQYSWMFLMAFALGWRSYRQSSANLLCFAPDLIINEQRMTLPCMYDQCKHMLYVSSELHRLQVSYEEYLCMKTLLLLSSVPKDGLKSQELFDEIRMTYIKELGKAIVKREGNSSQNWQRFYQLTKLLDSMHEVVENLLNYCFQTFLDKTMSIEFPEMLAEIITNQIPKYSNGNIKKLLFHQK
In short: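 qHTS in GR-bla HeLa cells: 4 h settling at 37 C/5% CO2, 18 h compound incubation at 37 C, 2 h LiveBLAzer B/G FRET substrate at room temperature, fluorescence intensity measured.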

[18] = qHTS assay to test for compound auto fluorescence at 535 nm (green) in HEK293 cells (AID 720680)
[19] = biological target: Glucocorticoid receptor (Homo sapiens) (UniProt P04150); assay: qHTS assay to identify small molecule antagonists of the glucocorticoid receptor (GR) signaling pathway (AID 720692; active means well fitted inhibition curve with a large enough effect in the signal ratio in the repeat runs, not every such curve was filed as active; the % refers to the signal ratio)
In short: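 Inhibition of glucocorticoid signalling is measured in HeLa cells with a GRE-controlled beta-lactamase reporter; cells are co-treated with compound and 5 nM dexamethasone (final) for 18 h before FRET substrate readout.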
On the % scale 0 is the no-effect control and ±100 the full control effect.

CCC(C)N (configuration not stated)
inactive: outcome [1] | outcome [2] | Potency [3] | outcome [4] | Potency [5] | outcome [6] | outcome [7] | outcome [8] | outcome [9] | outcome [10] | outcome [11] | outcome [12] | outcome [13] | outcome [14] | outcome [15] | outcome [16] | Potency [17]

CN=C(NC#N)NCCSCc1csc(N=C(N)N)n1
inactive: outcome [1] | outcome [2] | Potency [3] | outcome [4] | Potency [5] | outcome [6] | outcome [7] | outcome [8] | outcome [9] | outcome [18] | outcome [10] | outcome [11] | outcome [12] | outcome [13] | outcome [14] | outcome [15] | outcome [16] | outcome [19]

NS(=O)(=O)c1cc2c(cc1Cl)NC(CC1CCCC1)NS2(=O)=O (configuration not stated)
inactive: outcome [1] | outcome [2] | Potency [3] | outcome [4] | Potency [5] | fluorescence, relative to Rose Bengal [6] -0.14% [at 18.6 µM] | fluorescence, % of fluorescein control [7] -0.0768% [at 18.6 µM] | fluorescence, % of triamterene [8] -0.024% [at 18.6 µM] | fluorescence, % of fluorescent control [9] -0.246% [at 18.6 µM] | fluorescence, % of fluorescein [18] 0.0502% [at 18.6 µM] | fluorescence, % of fluorescent control [10] -0.0459% [at 18.6 µM] | activity change [11] 0.104% [at 18.6 µM] | fluorescence, % of fluorescent control [12] -0.0938% [at 18.6 µM] | fluorescence, % of Rose Bengal [13] 0.409% [at 18.6 µM] | fluorescence, % of fluorescent control [14] -0.0354% [at 18.6 µM] | fluorescence, % of fluorescein control [15] -0.0012% [at 18.6 µM] | fluorescence, % of fluorescent control [16] 0.11% [at 18.6 µM] | Potency [17] | outcome [19]

Cc1ccccc1C
inactive: outcome [1] | outcome [2] | Potency [3] | outcome [4] | Potency [5] | outcome [6] | outcome [7] | outcome [8] | outcome [9] | outcome [18] | outcome [10] | outcome [11] | outcome [12] | outcome [13] | outcome [14] | outcome [15] | outcome [16] | Potency [17]

O=c1cc(O)c(Cl)c[nH]1
inactive: outcome [1] | outcome [2] | Potency [3] | outcome [4] | Potency [5] | outcome [6] | outcome [7] | outcome [8] | outcome [9] | outcome [18] | outcome [10] | outcome [11] | outcome [12] | outcome [13] | outcome [14] | outcome [15] | outcome [16]

Cc1oc(=O)oc1CN1CCN(c2cc3c(cc2F)c(=O)c(C(=O)O)c2n3C(C)S2)CC1 (configuration not stated)
inactive: outcome [1] | outcome [2] | Potency [3] | outcome [4] | outcome [6] | outcome [7] | outcome [8] | outcome [9] | outcome [18] | outcome [10] | outcome [11] | outcome [12] | outcome [13] | outcome [14] | outcome [15] | outcome [16]

O=C(CN1CCN(Cc2ccc3c(c2)OCO3)CC1)N1c2ccccc2Sc2ccccc21
inactive: outcome [1] | outcome [2] | Potency [3] | outcome [4] | Potency [5] | outcome [6] | outcome [7] | outcome [8] | outcome [9] | outcome [18] | outcome [10] | outcome [11] | outcome [12] | outcome [13] | outcome [14] | outcome [15] | outcome [16]

C[C@H](CCC(=O)O)[C@H]1CC[C@H]2[C@@H]3[C@H](O)C[C@@H]4C[C@H](O)CC[C@]4(C)[C@H]3C[C@H](O)[C@]12C
inactive: outcome [1] | outcome [2] | Potency [3] | outcome [4] | Potency [5] | outcome [6] | outcome [7] | outcome [8] | outcome [9] | outcome [18] | outcome [10] | outcome [11] | outcome [12] | outcome [13] | outcome [14] | outcome [15] | outcome [16] | outcome [19]

COc1ccc(OC)c(NC(=O)CC(C)=O)c1
inactive: outcome [1] | outcome [2] | Potency [3] | outcome [4] | outcome [6] | outcome [7] | outcome [8] | outcome [9] | outcome [18] | outcome [10] | outcome [11] | outcome [12] | outcome [13] | outcome [14] | outcome [15] | outcome [16]

Nc1cc(C(=O)O)ccc1Cl
inactive: outcome [1] | outcome [2] | Potency [3] | outcome [4] | Potency [5] | outcome [6] | outcome [7] | outcome [8] | outcome [9] | outcome [18] | outcome [10] | outcome [11] | outcome [12] | outcome [13] | outcome [14] | outcome [15] | outcome [16]

CCCCCCCCCCC
inactive: outcome [1] | outcome [2] | Potency [3] | outcome [4] | Potency [5] | outcome [6] | outcome [7] | outcome [8] | outcome [9] | outcome [10] | outcome [11] | outcome [12] | outcome [13] | outcome [14] | outcome [15] | outcome [16] | Potency [17] | outcome [19]

O=C(O)c1ccccc1C(=O)Nc1ccc(S(=O)(=O)Nc2nccs2)cc1
inactive: outcome [1] | outcome [2] | Potency [3] | outcome [4] | Potency [5] | outcome [6] | outcome [7] | outcome [8] | outcome [9] | outcome [10] | outcome [11] | outcome [12] | outcome [13] | outcome [14] | outcome [15] | outcome [16] | outcome [19]

NC(=O)C1(N2CCCCC2)CCN(CCCC(=O)c2ccc(F)cc2)CC1
inactive: outcome [1] | outcome [2] | Potency [3] | outcome [4] | Potency [5] | outcome [6] | outcome [7] | outcome [8] | outcome [9] | outcome [18] | outcome [10] | outcome [11] | outcome [12] | outcome [13] | outcome [14] | outcome [15] | outcome [16] | Potency [17]

CCS(=O)(=O)CCn1c([N+](=O)[O-])cnc1C
inactive: outcome [1] | outcome [2] | Potency [3] | outcome [4] | Potency [5] | fluorescence, relative to Rose Bengal [6] 0.187% [at 18.6 µM] | fluorescence, % of fluorescein control [7] -0.217% [at 18.6 µM] | fluorescence, % of triamterene [8] -0.271% [at 18.6 µM] | fluorescence, % of fluorescent control [9] 0.0006% [at 18.6 µM] | fluorescence, % of fluorescent control [10] 0.0677% [at 18.6 µM] | activity change [11] 0.0328% [at 18.6 µM] | fluorescence, % of fluorescent control [12] -0.106% [at 18.6 µM] | fluorescence, % of Rose Bengal [13] 0.0121% [at 18.6 µM] | fluorescence, % of fluorescent control [14] 0.0838% [at 18.6 µM] | fluorescence, % of fluorescein control [15] -0.0978% [at 18.6 µM] | fluorescence, % of fluorescent control [16] 0.0125% [at 18.6 µM]
